Consider 40 molecules from PubChem BioAssay (NCI).

About 79,000 compounds went through this panel and 15% of them were active in at least one assay; those are over-represented in the sample as a whole. Values without a mark were called inactive. Active and inactive are the calls of the source. Cut-off read from the data, not from the text of the source: active = growth inhibition above about 70%; inactive = the rest.

A short description of this test: NCI Yeast Anticancer Drug Screen. Data for the mec2-1 strain (AID 157). The following applies: S. cerevisiae mec2-1 strain, at 5.0 µM (retest, dose inferred, filed as 0.5), hits give high values. The method in brief:
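Strain: mec2-1 (DNA repair/cell cycle alteration). Compound exposure, then growth measured; inhibition expressed relative to vehicle.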
With `CCOC(=O)CNC(=O)C1C2c3ccccc3C(c3ccccc32)C1C(=O)O` (stereo not given), the growth inhibition is 3%. With `O=[N+]([O-])c1ccc(NP(=S)(Nc2ccc([N+](=O)[O-])cc2)c2ccccc2)cc1` the figure was 38%; with `O=P(c1ccccc1)(c1ccccc1)c1ccccc1.[Cl][Sn]([c]1ccccc1)([c]1ccccc1)[c]1ccccc1`, 97% (active). Turning to `CC(C)(C)OOC(=O)/C=C\C(=O)OOC(C)(C)C`, the growth inhibition is -2%. With `Cc1cc2c(cc1O)C(C)(C)CCC2(C)C` the figure was -1%; with `N#CC(C#N)=Cc1ccc(Cl)o1`, 4%; with `COc1c(Br)cc(/C=C/[N+](=O)[O-])cc1Br`, 99% (active).

`[O]=[Sb]([OH])([OH])[c]1ccc(NC2OC(CO)C(O)C(O)C2O)cc1` (stereo not given): the growth inhibition is 0%. In the case of `NC(=S)C1=C(N)Oc2c(c(=O)oc3ccccc23)C1c1ccc(Br)cc1` (stereo not given), the growth inhibition was 10%. For `COS(=O)(=O)c1ccccc1`, the growth inhibition is 0%. With `O=[N+]([O-])c1cc[n+]([O-])c2ccccc12` the figure was 100% (active); with `O=C(c1ccccc1)c1c(CC(O)c2cccnc2)n(C(=O)c2ccccc2)c2ccccc12` (stereo not given), 3%; with `Nc1nc2ncnc(N)c2nc1-c1ccc(N(CCCl)CCCl)cc1`, -3%. Consider `O=C1c2ccccc2CCC1Br` (stereo not given), for which the growth inhibition is 11%. As for `CC1CCCC[N-]1.CC1CCCC[N-]1.N#C[S-].N#C[S-].[Cd]` (stereo not given), the growth inhibition was 9%. With `CCOP(=O)(OCC)/C(C#N)=C/c1ccc(Br)cc1` the figure was -14%; with `CN(CCCl)Cc1ccc(OCc2ccccc2)c(OCc2ccccc2)c1`, -20%; with `O=C(O)c1cccc2cccc(C(=O)O)c12.[Hg]`, 100% (active). With `S=c1[nH]c2ccccc2s1.[Pb]` the figure was -1%; with `COc1ccc([As](O[As](c2ccc(OC)cc2)c2ccc(OC)cc2)c2ccc(OC)cc2)cc1`, 100% (active).

On to `CC1=C/C(=C2/N=C(N(C)C)SS2)C(C)=N1`, for which the growth inhibition was 1%.

For `CN1C2CCC1c1c([nH]c3ccccc13)C2` (stereo not given), the growth inhibition was -9%. With `C[CH2][Sn]([Br])([CH2]C)[c]1ccccc1CN(C)C` the figure was 23%. With `O=C(CCl)Nc1ccc(Cl)cc1` the figure was 1%.

On to `ClC1CCCCC1[Se](Cl)(Cl)C1CCCCC1Cl` (stereo not given), for which the growth inhibition is 45%. With `Cc1cc(C(C)(C)c2ccc(O)c(C)c2)ccc1O` the figure was -4%; with `O=[N+]([O-])O.[In]`, 17%; with `[pH]1p2[pH]p3p1p3[pH]2.c1cc[c]([Ge]([c]2ccccc2)[c]2ccccc2)cc1.c1cc[c]([Ge]([c]2ccccc2)[c]2ccccc2)cc1.c1cc[c]([Ge]([c]2ccccc2)[c]2ccccc2)cc1`, 20%. Regarding `C1=CC2CCC[N-]C2N1.C1=CC2CCC[N-]C2N1.[I][Pt+2][I]` (stereo not given), the growth inhibition was 9%. With `O=[N+]([O-])/C=C/c1cccc(F)c1` the figure was 30%; with `O=[N+]([O-])c1ccc(CS(=O)(=O)C(Cl)(Cl)Cl)o1`, 25%; with `CC(=O)[O][Hg][c]1ccc(N)[c]([Hg][O]C(C)=O)c1`, 99% (active). With `CNP(=O)(Oc1cc(Cl)c(Cl)cc1Cl)N1CCN(c2ccccc2)CC1` (stereo not given) the figure was 36%; with `Cc1ccc2c(c1)N(CCN(CCCl)CCCl)c1c(ccc3ccccc13)S2`, -1%. With `CC1(C(=O)O)CCCC2(C)c3cc(O)ccc3CCC12` (stereo not given) the figure was 2%; with `C#CC(O)(CC)CC`, 0%; with `CC1CC[N-]C(C)C1.CN(C)C=O.[Cl][Pt][Cl]` (stereo not given), 42%. With `CN1CCN(c2ccc3nc(-c4ccc5nc(-c6ccc(N(C)CCCl)cc6)[nH]c5c4)[nH]c3c2)CC1`, the growth inhibition is -10%. `CC(=O)NNc1ccccc1`: the growth inhibition is 2%. Turning to `CC(C)[S-].CC(C)[S-].[Pt+2].c1ccc([PH+](c2ccccc2)c2ccccc2)cc1.c1ccc([PH+](c2ccccc2)c2ccccc2)cc1`, the growth inhibition is 5%.
